Sfp PPTase inh: qHTS Assay for Inhibitors of Bacillus subtilis Sfp phosphopantetheinyl transferase (PPTase) | 4'-phosphopantetheinyl transferase ffp (Bacillus subtilis), Q9F4F7 | Biochemical Sfp PPTase activity, qHTS | Potency, µM, actives largely listed as inhibitors | 3.5% of 310,000 active | AID 1490, 2009;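 note: the enzyme is Sfp with the accession as filed and its product quenches rhodamine fluorescence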
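Reaction rates are the 30-min fluorescence difference (ex 525, em 598 nm) in wells containing 15 nM Sfp, 5 uM rhodamine-CoA and 12.5 uM BHQ-2-YbbR at pH 7.6 with 10 mM MgCl2.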
BAZ2B block: qHTS Assay for Inhibitors of BAZ2B; Bromodomain adjacent to zinc finger domain protein 2B (Homo sapiens), Q9UIF8; AlphaScreen BAZ2B-H3K14Ac peptide displacement; Potency, µM (doses to about 114 µM), actives largely listed as inhibitors; 4.4% of 360,000 active; AID 504333, 2011; note: nearly all actives have a fitted effect of over 60% in size
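Complex of BAZ2B and biotin-H3K14Ac (50 nM apiece) forms over 30 min at RT, then faces library compounds up to 110 uM for another 30 min; AlphaScreen beads added, 20 min dark incubation, luminescence read.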
HP1b chromo inh: HTS for Inhibitors of HP1-beta Chromodomain Interactions with Methylated Histone Tails. Chromobox protein homolog 1 (Homo sapiens), P83916. AlphaScreen HP1-beta / biotin-H3K9me3 peptide binding. Potency, µM (titrated, usually from 114 µM), hits mostly inhibitors. 0.56% of 390,000 active. AID 540317, 2011; note: nearly all actives have a fitted effect of over 70% in size
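HP1-beta protein (50 nM final) preincubated 30 min at room temperature with biotinylated H3(1-18)K9me3 peptide (50 nM) in PBS pH 7.4, 0.01% Tween-20, then compound added for 30 min. AlphaScreen streptavidin donor/nickel chelate acceptor beads (10 ug/mL final), 30 min dark, luminescence read.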
JMJD2A Tudor: qHTS Assay for Inhibitors of JMJD2A-Tudor Domain | AlphaScreen JMJD2A-Tudor / H3K4me3 peptide binding | Lysine-specific demethylase 4A (Homo sapiens), O75164 | AID 504339, 2011 | Potency, µM (series often up to 114 µM), usual class: inhibitors | 4.4% of 390,000 active; note: nearly all actives have a fitted effect of over 50% in size
G9a block: qHTS Assay for Inhibitors of Histone Lysine Methyltransferase G9a; Potency, µM (series often up to 102 µM), most hits filed as inhibitors; AID 504332, 2011; 8.8% of 350,000 active; Histone-lysine N-methyltransferase EHMT2 (Homo sapiens), Q96KQ7; G9a H3K9 monomethylation, AlphaScreen, 2 h; note: nearly all actives have a fitted effect of over 75% in size
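Compounds were preincubated with 20 nM G9a for 15 min, after which biotinylated H3K9 peptide (500 nM) and SAM (20 uM) started a 2 h room-temperature reaction. Monomethylated product was quantified by antibody-based AlphaScreen chemiluminescence.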
L3MBTL1 inh: qHTS Assay for the Inhibitors of L3MBTL1; Lethal(3)malignant brain tumor-like protein 1 (Homo sapiens), Q9Y468; AlphaScreen L3MBTL1–H3K9me1 peptide binding; Potency, µM (doses to about 57.1 µM), most hits filed as inhibitors; 0.66% of 230,000 active; AID 485360, 2010; note: nearly all actives have a fitted effect of over 60% in size
Target sequence (Q9Y468 whole entry, looked up): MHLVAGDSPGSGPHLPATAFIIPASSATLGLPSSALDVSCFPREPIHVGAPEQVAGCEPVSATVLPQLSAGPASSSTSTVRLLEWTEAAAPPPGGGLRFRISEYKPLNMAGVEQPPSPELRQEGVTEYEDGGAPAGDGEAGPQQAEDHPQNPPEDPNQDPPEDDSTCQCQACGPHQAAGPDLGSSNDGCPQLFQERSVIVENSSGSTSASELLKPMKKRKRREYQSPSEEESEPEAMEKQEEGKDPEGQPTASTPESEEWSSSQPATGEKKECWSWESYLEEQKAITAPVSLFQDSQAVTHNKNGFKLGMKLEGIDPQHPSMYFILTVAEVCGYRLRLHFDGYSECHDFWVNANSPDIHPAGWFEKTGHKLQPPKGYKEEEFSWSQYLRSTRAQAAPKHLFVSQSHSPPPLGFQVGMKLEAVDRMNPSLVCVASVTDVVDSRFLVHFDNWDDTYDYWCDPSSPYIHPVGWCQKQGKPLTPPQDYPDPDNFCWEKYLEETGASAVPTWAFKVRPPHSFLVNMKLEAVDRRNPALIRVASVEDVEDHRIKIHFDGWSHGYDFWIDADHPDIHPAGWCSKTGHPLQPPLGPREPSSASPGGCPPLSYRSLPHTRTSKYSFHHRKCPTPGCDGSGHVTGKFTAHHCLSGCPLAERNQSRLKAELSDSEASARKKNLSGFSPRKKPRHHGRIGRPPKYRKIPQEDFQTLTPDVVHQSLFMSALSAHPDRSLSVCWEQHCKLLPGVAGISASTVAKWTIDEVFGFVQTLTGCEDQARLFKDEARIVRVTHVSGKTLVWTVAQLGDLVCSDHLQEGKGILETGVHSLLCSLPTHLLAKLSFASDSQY
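AlphaScreen proximity signal between nickel-chelate acceptor and streptavidin donor beads (final 10 ug/mL) reports binding of 50 nM L3MBTL1 to 75 nM biotin-H3 K9me1 peptide; complex incubated with compounds 30 min at room temperature; cefsulodin titration as control.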
Each line names hits and unclear results; the compound was inactive in the other large screens. In the library only some 12% were active in any assay of this set; here they are far more common. Calls come from the whole dose curve; as a rule, active = well fitted curve in the direction sought with a large enough effect; inconclusive = small, poorly fitted or top-dose-only effect, or another doubt; inactive = no such curve, though single readings can be large; an effect the other way counts as inactive or inconclusive.

c1ccc(CNc2nc3ccccc3n3cnnc23)nc1	G9a block 45µM (no result: L3MBTL1 inh)
CCOC(=O)c1c(S(=O)(=O)N2CCCC(C(=O)Nc3cccc(C#N)c3)C2)c(C)n(C)c1C (configuration not stated)	BAZ2B block inconclusive (no result: Sfp PPTase inh, L3MBTL1 inh)
O=C(CSc1nnc(-c2ccco2)n1CC1CCCO1)N1CCCCC1 (configuration not stated)	G9a block inconclusive
COc1ccc(S(=O)(=O)N2CCOCC2)cc1C(=O)Nc1ccc(N2CCCCCC2)cc1	HP1b chromo inh inconclusive, JMJD2A Tudor 10µM (no result: Sfp PPTase inh, BAZ2B block, G9a block, L3MBTL1 inh)
O=Cc1ccc2oc3nc4n(c(=O)c3c(=O)c2c1)CCCS4	BAZ2B block 56.2µM, HP1b chromo inh inconclusive, JMJD2A Tudor inconclusive, G9a block inconclusive (no result: L3MBTL1 inh)
Cc1cccc(CN2CCC(C(N)=O)CC2)c1	none (no result: L3MBTL1 inh)
CC1CC2(CC(C)(C(=O)CSc3n[nH]c(-c4ccccc4Cl)n3)OC2=O)C(=O)O1 (configuration not stated)	JMJD2A Tudor inconclusive, G9a block inconclusive (no result: L3MBTL1 inh)
COc1ccc(N(C(=O)COc2ccc(Br)cc2)S(=O)(=O)c2ccc(C)cc2)cc1	none (no result: Sfp PPTase inh, L3MBTL1 inh)
COc1ccc(C2CC(c3ccccc3)Oc3cc(C)c(Cl)c(C)c32)cc1 (configuration not stated)	none (no result: BAZ2B block, G9a block, L3MBTL1 inh)
O=C(Nc1ccc(S(=O)(=O)N2CCCCC2)cc1)c1ccc(=O)[nH]c1	G9a block 14µM (no result: Sfp PPTase inh)
CCOc1cc(C2C(C#N)=C(N)Oc3n[nH]c(-c4ccncc4)c32)cc([N+](=O)[O-])c1O (configuration not stated)	Sfp PPTase inh 79.4µM (no result: BAZ2B block, L3MBTL1 inh)
CCC(=O)N(Cc1cc(=O)[nH]c2ccccc12)c1ccc(C)cc1C	G9a block 71µM (no result: L3MBTL1 inh)
O=C(NCc1ccco1)c1cc(NS(=O)(=O)c2cccc([N+](=O)[O-])c2)ccc1O	BAZ2B block inconclusive, G9a block 50µM
O=C(O)[C@@H]1[C@@H]2C[C@H]3c4[nH]c5ccccc5c4CCN3C[C@@H]2CC[C@@H]1O	none (no result: BAZ2B block, HP1b chromo inh, JMJD2A Tudor, L3MBTL1 inh)
Cc1cc(C)c2ccc(Cl)cc2n1	none
CC(C)CCOc1ccc(Cn2c(=O)oc3ccccc32)cc1	none (no result: Sfp PPTase inh, L3MBTL1 inh)
O=C(NCc1ccccc1C(F)(F)F)C12CN(Cc3ccccc3)CC1C(c1ccc([N+](=O)[O-])cc1)=NO2 (configuration not stated)	Sfp PPTase inh 2.24µM, G9a block inconclusive
O=C(O)CCc1ccc(S(=O)(=O)Nc2ccc(OCc3ccccc3)cc2)cc1	G9a block 44.7µM (no result: L3MBTL1 inh)
Cc1cccc(N(C)C(=O)CCNS(=O)(=O)c2ccc3c(c2)CCN3C(=O)C2CC2)c1	none (no result: Sfp PPTase inh, L3MBTL1 inh)
N#Cc1cccc(NC(=O)CCNS(=O)(=O)c2ccc3c(c2)CCN3C(=O)C2CC2)c1	none (no result: Sfp PPTase inh, L3MBTL1 inh)
CC(=O)Nc1ccc(S(=O)(=O)N2CCC(n3c(C(F)(F)F)nc4cccnc43)CC2)cc1	none (no result: Sfp PPTase inh, L3MBTL1 inh)
C/C=C/c1ccc(OCCCCOc2ccccc2F)c(OC)c1	Sfp PPTase inh inconclusive
COc1cc2cc(CN(Cc3nnnn3Cc3ccccc3)CC3CCCO3)c(=O)[nH]c2cc1OC (configuration not stated)	Sfp PPTase inh 56µM
COCCNCCCCOc1c(Cl)cc(C)cc1Br	BAZ2B block 50µM, JMJD2A Tudor 3.2µM (no result: G9a block)
CCCC(=O)Nc1cc(C)c(O)c(-c2nc3ncccc3o2)c1	none (no result: Sfp PPTase inh, L3MBTL1 inh)
CCc1cccc(C)c1NS(=O)(=O)c1cc2[nH]c(=O)c(=O)[nH]c2cc1C	none (no result: Sfp PPTase inh, L3MBTL1 inh)

Bioassay records from PubChem.
